Screening data deposited in PubChem BioAssay by National Center for Advancing Translational Sciences (NCATS).
Compounds with a hit are over-represented: about 2.1% of the library has one in this group of screens.
Abeta yeast res: qHTS for compounds that reverse cellular toxicity of Amyloid beta (A-beta) peptide in yeast: Primary Screen; yeast expressing A-beta42, growth rescue, OD600, 48 h; response scale: 0% DMSO, 100% iron-clioquinol control; Potency, µM (top dose mostly 46.1 µM), actives largely listed as activators; 410,000 compounds, 0.063% hits; AID 1347071, 2019; note: nearly all actives have a fitted effect of over 55% in size
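Growth rescue measured by 600 nm absorbance after 48 h yeast culture at 30 C with compound. Values normalized between DMSO and an equimolar ferric chloride plus clioquinol control.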
TDP43 rescue: qHTS of TDP-43 Inhibitors. TDP-43 expressing yeast growth rescue, BacTiter-Glo, 24 h. Potency, µM (top dose mostly 46.1 µM), for inactives: at the highest dose growth rescue (activation), usual class: activators. 410,000 compounds, 1.8% hits. AID 652104, 2013; note: % of control where 0% means no effect; nearly all actives have a fitted effect of over 50% in size
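Galactose-induced TDP-43 yeast, OD600=0.02, compound pinned; 24 hr, 30 deg C; BacTiter-Glo luminescence for growth. Inhibitors of TDP-43 toxicity read as activators.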
FUS suppressor: qHTS for Suppressors of FUS Proteinopathy: Primary screen using FUS-linked yeast assay; S. cerevisiae FUS-expressing, growth rescue, OD600, 24 h; Potency, µM (titrated, usually from 76.6 µM), most hits filed as activators; 390,000 compounds, 0.24% hits;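 note: plate controls were DMSO vehicle for no effect and reference control for full effect; nearly all actives have a fitted effect of over 55% in size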
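Read-out: OD at 600 nm after 24hr at 30C, reporting rescue of FUS-induced yeast toxicity. Cells at OD 0.005 in galactose (2%) minimal medium; compounds tested in a dilution series; CP55940 titration from 92uM final as control.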
aSyn yeast inh: qHTS of alpha-syn Inhibitors. 370,000 compounds, 0.14% hits. Potency, µM (series often up to 46.1 µM), inactives show at the top dose growth rescue (activation), hits mostly activators. Yeast expressing alpha-synuclein, growth rescue, BacTiter-Glo, 24 h. AID 652106, 2013; note: % of control where 0% means no effect; nearly all actives have a fitted effect of over 65% in size
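Readout is rescue of growth in alpha-synuclein-expressing yeast, so inhibitors of toxicity appear as activators. Growth after 24 hr at 30 deg C in galactose medium is quantified by luminescence.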
The depositor's hits bear a star; i = inactive; ? = inconclusive; / = no result given; [ ] = remark or other dose. Calls come from the whole dose curve; as a rule, active = well fitted curve in the direction sought with a large enough effect; inconclusive = small, poorly fitted or top-dose-only effect, or another doubt; inactive = no such curve, though single readings can be large; an effect the other way counts as inactive or inconclusive. Potency is the fitted concentration of half-maximal effect.

SMILES	Abeta yeast res	TDP43 rescue	FUS suppressor	aSyn yeast inh
Cn1c(=O)c(-c2cccc(Cl)c2)c(O)c2ccccc21	i	11.2µM*	i	7.0%
CCCNC(=O)c1cnn2c(C(F)F)cc(-c3ccccc3)nc12	i	12.6µM*	i	/
CC(C)(C)OC(=O)N1CCCN(C(c2cc3ccccc3o2)c2nnnn2C(C)(C)C)CC1 (configuration not stated)	i	?	15.8µM*	-6.8%
COc1ccc(NC(=O)CSc2nnc(NC(=O)NC3CCCCC3)s2)cc1OC	i	29.1%	i	/
Cc1ccc(Nc2nc(C)cc(C)n2)c(Br)c1	i	10µM*	i	-3.0%
N=c1c2c(-c3ccccc3)c(-c3ccccc3)n(CCc3ccccc3)c2ncn1CCO	/	/	i	/
COc1cccc(CC(=O)Nc2ccc3nc(Nc4cccc(C(F)(F)F)c4)cc(C)c3c2)c1	i	27.7%	i	/
CCc1ccc(S(=O)(=O)c2nnn(-c3cccc(C)c3)c2N)cc1	i	22.4µM*	i	/
CC1=C(c2ccc(Cl)cc2)S(=O)(=O)N=C1N1CCN(c2cccc(C)c2)C(C)C1 (configuration not stated)	i	7.6%	i	/
CN1CCN(C2(CNC(=O)c3ccc(C(C)(C)C)cc3)CCCCC2)CC1	i	6.6%	i	/
COc1ccc(CCNCc2c(C(=O)O)c(C)n(Cc3cccc(Cl)c3)c2C)c(OC)c1OC	i	-6.1%	i	/
COc1cc(NC(=O)C2CCCN(S(=O)(=O)c3ccc(C)cc3)C2)cc(OC)c1 (configuration not stated)	/	/	i	/
CC(C)CN(C(=O)c1ccc(=O)n(C)n1)c1nc2ccccc2s1	i	15.8µM*	i	0.4%
O=C(CC(Cl)(Cl)Cl)N1CCN(/[N+]([O-])=N/Oc2ccc([N+](=O)[O-])cc2[N+](=O)[O-])CC1	/	/	/	-66.6%
CCOc1cc(/C=C2\COc3ccccc3C2=O)cc(Br)c1OCC(=O)N(C)C	i	22.4µM*	?	?
COc1ccc(Nc2nc(N)nc(CSC(=S)N3CCN(C)CC3)n2)cc1	i	0.9%	i	-5.7%
CCCNC(=S)Nc1cccc(C(F)(F)F)c1	i	-14.7%	i	-2.5%
Cc1ccc(CN2CCN(C3CCN(C(=O)Nc4ccccc4C(F)(F)F)CC3)C(=O)C2=O)cc1	i	5.5%	i	/
Nc1ccc(C#Cc2ccc3c(=O)c4ccccc4oc3c2)cc1	i	35.5µM*	i	-0.7%
COc1ccc(O)c(/C=N/Nc2nc(Nc3ccccc3)nc(-n3nc(C)cc3C)n2)c1	?	22.4µM*	i	8.3%
O=C1C2=C(NC(=S)NC2c2ccc(Cl)cc2)NC(c2ccc(Cl)cc2)N1c1ccc(Cl)cc1 (configuration not stated)	i	?	28.2µM*	-31.5%
CCOc1ccc(C2CC(=O)Nc3nc(SCc4ccccc4C)[nH]c(=O)c32)cc1OC (configuration not stated)	i	-30.3%[9.22 µM]	i	/
CCOC(=O)c1ccc(C(=O)OCC)c(NC(=S)Nc2ccc([N+](=O)[O-])cc2OC)c1	i	17.8µM*	i	-16.2%
C=C(C)c1cccc(C(C)(C)NC(=O)Nc2ccc(C)cn2)c1	i	12.6µM*	/	-1.6%
CCOC(=O)C1CCCN(C(=O)c2cc3c(=O)n(C)c4ccccc4c3s2)C1 (configuration not stated)	i	20µM*	i	/
SMILES	Abeta yeast res	TDP43 rescue	FUS suppressor	aSyn yeast inh
COc1ccc(N2CCN(CCS(=O)(=O)c3cc(Cl)ccc3Cl)CC2)cc1	i	12.6µM*	i	-2.4%
Cc1ccccc1NC(=O)Nc1ccc2c(c1)C(=O)N(C)[C@H]1CC[C@H](CC(=O)NCC3CC3)O[C@@H]1CO2	/	/	i	/
CCCOc1ccc(F)cc1-c1cc(C(=O)Nc2ccc(OC)c(OC)c2)[nH]n1	i	?	?	1.0%
Cc1ccc(S(=O)(=O)N2CCSC2)cc1C	i	-11.1%	0.891µM*	1.3%
O=c1oc2ccccc2c2oc3cc(O)c(O)cc3c12	i	-15.7%	8.91µM*	2.3%
COc1cnc(-c2ccccn2)nc1Sc1ccc(F)cc1	10µM*	-19.4%	i	8.6%
COc1cc(NC(=O)c2cc(Cl)ccc2Cl)ccc1NC(=O)c1cc2ccccc2o1	i	2.4%	i	/
CCC1CCCCN1CCCNC(=O)c1ccc2c(c1)sc1nc(-c3ccc(F)cc3)cn12 (configuration not stated)	i	24.8%[9.22 µM]	i	/
Cc1ccc(C(=O)NCC#N)cc1	i	-1.0%	i	-0.5%
Cc1ccc(SCc2nc(-c3ccncc3)no2)cc1	i	15.8µM*	i	5.9%
CC(=O)c1cccc(OCC(=O)Nc2ccccc2N2CCOCC2)c1	i	22.4µM*	i	0.3%
CCn1nc(-c2ccccc2C)nc2c(=O)n(C)c(=O)nc1-2	/	/	/	-75.7%
CCOC(=O)N1CCc2c(sc3c2c(=O)n(CCc2ccccc2)c(=O)n3Cc2ccc(C)cc2C)C1	i	6.1%	i	/
Cc1cc(N2CCN(c3ccccc3)CC2)n2cnnc2n1	i	8.3%	i	/
Cc1cc(C)n2nc(-c3cccc(Br)c3)cc2n1	i	11.2µM*	i	5.2%
Cc1cccc(NC(=O)c2ccc(N3CCOCC3)c([N+](=O)[O-])c2)n1	i	?	i	2.0%
Cc1ccc(-c2cc3nc(-c4ccccc4)cc(N4CCC5(CC4)OCCO5)n3n2)cc1	i	?	i	-12.4%
O=C(CSc1ccc(-c2ccco2)nn1)Nc1ccccc1F	i	28.2µM*	i	7.3%
CCOC(=O)c1ccc(NC(=O)c2cccc3c2C(=O)N(CC2CCCO2)C3)cc1 (configuration not stated)	i	22.4µM*	?	2.8%
CCOC(=O)c1c(C)nc2c(c1-c1cc(OC)ccc1OC)C(=O)c1ccccc1-2	i	10.1%	i	/
CCCCSc1nnc2c(n1)OC(c1ccc(C)s1)Nc1ccccc1-2 (configuration not stated)	i	-8.5%	i	/
Cc1ccc(NS(=O)(=O)c2c(C)ccc3nsnc23)c([N+](=O)[O-])c1	i	22.4µM*	i	0.3%
CN(C)/[N+]([O-])=N\Oc1cc(OC(=O)c2ccc(N)cc2)c([N+](=O)[O-])cc1[N+](=O)[O-]	/	/	/	-31.5%
COc1ccc(OC)c(NC(=O)c2cc(-c3ccc(F)cc3OC(C)C)n[nH]2)c1	i	22.4µM*	?	-7.5%
CCc1ccc(NC(=O)C2CCN(S(=O)(=O)c3c(C)noc3/C=C\c3ccc(OC)cc3)CC2)cc1	i	14.6%	i	/
CC(=O)Nc1ccc(NCc2ccc(-c3ccccc3)cc2)cc1	i	/	i	15.8%
COc1ccc(-c2nnc(NC(=O)c3ccc(S(=O)(=O)N4CCc5ccccc5C4)cc3)o2)cc1	i	3.3%	i	-0.9%
COc1cccc(CNC(=O)c2ccc(F)c(S(=O)(=O)N3CCCCC3)c2)c1	i	?	35.5µM*	0.0%
